# Assay results published in article PMC11006913.
# Positions count from the first letter of the chain named.
# What was measured:
# Test in all cases: PBM; 200 nM protein, PBS
# Conditions in all cases: dsDNA, one strand shown
# NKX2-5 [1] = biological target: NKX2-5 (Homo sapiens, UniProt P52952 125-210, R139K)
# NKX2-6 [2] = biological target: T1, NKX2-6 (Homo sapiens, UniProt A6NCS4 118-204, R150C)
# T1 sequence: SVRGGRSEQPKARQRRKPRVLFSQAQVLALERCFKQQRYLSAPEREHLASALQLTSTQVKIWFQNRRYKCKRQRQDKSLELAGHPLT
# NKX2-6 [3] = biological target: T2, NKX2-6 (Homo sapiens, UniProt A6NCS4 118-204)
# T2 sequence: T1 sequence with C33R
# NKX2-6 [4] = biological target: T3, NKX2-6 (Homo sapiens, UniProt A6NCS4 118-204, F151L)
# T3 sequence: T1 sequence with C33R, F34L
# NKX3-2 [5] = biological target: NKX3-2 (Homo sapiens, UniProt P78367 192-278, P234S)
# Chain of NKX3-2 (Homo sapiens, UniProt P78367 192-278, P234S) (P78367 192-278 P234S): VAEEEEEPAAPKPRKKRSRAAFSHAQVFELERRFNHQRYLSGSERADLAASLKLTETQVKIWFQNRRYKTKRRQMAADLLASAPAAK
# NKX2-5 [6] = biological target: NKX2-5 (Homo sapiens, UniProt P52952 125-210)
# Chain of NKX2-5 (Homo sapiens, UniProt P52952 125-210) (P52952 125-210): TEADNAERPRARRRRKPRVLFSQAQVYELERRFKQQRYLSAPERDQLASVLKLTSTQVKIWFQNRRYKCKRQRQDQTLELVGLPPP
# NKX3-2 [7] = biological target: NKX3-2 (Homo sapiens, UniProt P78367 192-278)
# Chain of NKX3-2 (Homo sapiens, UniProt P78367 192-278) (P78367 192-278): as the sequence (P78367 192-278 P234S) above, with S43P counted along it
# PROP1 [8] = biological target: PROP1 (Homo sapiens, UniProt O75360 56-141)
# Chain of PROP1 (Homo sapiens, UniProt O75360 56-141) (O75360 56-141): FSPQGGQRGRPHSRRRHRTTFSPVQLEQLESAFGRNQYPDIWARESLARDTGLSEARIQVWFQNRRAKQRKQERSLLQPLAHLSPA
# PROP1 [9] = biological target: PROP1 (Homo sapiens, UniProt O75360 56-141, R99H)
# Chain of PROP1 (Homo sapiens, UniProt O75360 56-141, R99H) (O75360 56-141 R99H): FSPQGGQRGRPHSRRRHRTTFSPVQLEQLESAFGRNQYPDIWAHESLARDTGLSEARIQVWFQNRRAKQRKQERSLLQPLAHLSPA
# PROP1 [10] = biological target: PROP1 (Homo sapiens, UniProt O75360 56-141, F88S)
# Chain of PROP1 (Homo sapiens, UniProt O75360 56-141, F88S) (O75360 56-141 F88S): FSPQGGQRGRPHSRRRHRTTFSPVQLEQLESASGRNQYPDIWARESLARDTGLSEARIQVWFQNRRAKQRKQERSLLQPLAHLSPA
# HOXD13 [11] = biological target: HOXD13 (Homo sapiens, UniProt P35453 263-343, T313R)
# Chain of HOXD13 (Homo sapiens, UniProt P35453 263-343, T313R) (P35453 263-343 T313R): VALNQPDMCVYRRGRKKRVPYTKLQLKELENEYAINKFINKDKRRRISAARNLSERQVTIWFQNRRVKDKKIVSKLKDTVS
# PITX2 = PITX2 (Homo sapiens, UniProt Q99697 72-157)
# HOXD13 [12] = biological target: HOXD13 (Homo sapiens, UniProt P35453 263-343)
# Chain of HOXD13 (Homo sapiens, UniProt P35453 263-343) (P35453 263-343): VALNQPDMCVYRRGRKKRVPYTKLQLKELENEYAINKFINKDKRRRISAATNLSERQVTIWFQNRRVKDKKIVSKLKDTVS
# HOXD13 [13] = biological target: HOXD13 (Homo sapiens, UniProt P35453 263-343, T313A)
# Chain of HOXD13 (Homo sapiens, UniProt P35453 263-343, T313A) (P35453 263-343 T313A): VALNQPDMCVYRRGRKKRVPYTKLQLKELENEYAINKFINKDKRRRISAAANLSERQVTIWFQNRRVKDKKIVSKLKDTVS
# NKX2-4 = biological target: T4, NKX2-4 (Homo sapiens, UniProt Q9H2Z4 175-261, R246Q)
# T4 sequence: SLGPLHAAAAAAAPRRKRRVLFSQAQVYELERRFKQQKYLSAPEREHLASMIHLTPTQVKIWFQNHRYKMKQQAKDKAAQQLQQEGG
# MSX2 [14] = biological target: MSX2 (Homo sapiens, UniProt P35548 130-214, R199I)
# Chain of MSX2 (Homo sapiens, UniProt P35548 130-214, R199I) (P35548 130-214 R199I): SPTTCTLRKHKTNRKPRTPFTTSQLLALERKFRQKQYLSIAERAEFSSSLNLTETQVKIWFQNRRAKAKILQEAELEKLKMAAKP
# MSX2 [15] = biological target: MSX2 (Homo sapiens, UniProt P35548 130-214)
# Chain of MSX2 (Homo sapiens, UniProt P35548 130-214) (P35548 130-214): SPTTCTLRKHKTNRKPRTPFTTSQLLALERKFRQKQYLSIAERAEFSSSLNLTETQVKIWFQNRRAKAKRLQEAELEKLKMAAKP
# MSX2 [16] = biological target: MSX2 (Homo sapiens, UniProt P35548 130-214, F161Y)
# Chain of MSX2 (Homo sapiens, UniProt P35548 130-214, F161Y) (P35548 130-214 F161Y): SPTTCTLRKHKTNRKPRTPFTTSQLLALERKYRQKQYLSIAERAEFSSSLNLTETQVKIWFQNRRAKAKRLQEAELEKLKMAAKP
# Chain of NKX2-5 (Homo sapiens, UniProt P52952 125-210, R139K) (P52952 125-210 R139K): as the sequence (P52952 125-210) above, with R15K counted along it
sequence,measurement,setting,value
CACACTTA,binding signal,NKX2-5 [1],"12.5 upbm affinity estimate (log intensity, higher = more binding, comparable within an allelic series)"
same,binding signal,NKX2-6 [2],"11.7 upbm affinity estimate (log intensity, higher = more binding, comparable within an allelic series)"
same,binding signal,NKX2-6 [3],"13.5 upbm affinity estimate (log intensity, higher = more binding, comparable within an allelic series)"
same,binding signal,NKX2-6 [4],"10.9 upbm affinity estimate (log intensity, higher = more binding, comparable within an allelic series)"
same,binding signal,NKX3-2 [5],"12.6 upbm affinity estimate (log intensity, higher = more binding, comparable within an allelic series)"
same,binding signal,NKX2-5 [6],"12.4 upbm affinity estimate (log intensity, higher = more binding, comparable within an allelic series)"
same,binding signal,NKX3-2 [7],"12.7 upbm affinity estimate (log intensity, higher = more binding, comparable within an allelic series)"
CCACGGCG,binding signal,NKX2-5 [1],"8.49 upbm affinity estimate (log intensity, higher = more binding, comparable within an allelic series)"
same,binding signal,NKX2-6 [2],"9.16 upbm affinity estimate (log intensity, higher = more binding, comparable within an allelic series)"
same,binding signal,NKX2-5 [6],"8.47 upbm affinity estimate (log intensity, higher = more binding, comparable within an allelic series)"
GCGCGTCC,binding signal,NKX2-5 [1],"8.83 upbm affinity estimate (log intensity, higher = more binding, comparable within an allelic series)"
same,binding signal,NKX2-6 [2],"9.52 upbm affinity estimate (log intensity, higher = more binding, comparable within an allelic series)"
same,binding signal,PROP1 [8],"6.74 upbm affinity estimate (log intensity, higher = more binding, comparable within an allelic series)"
same,binding signal,PROP1 [9],"6.79 upbm affinity estimate (log intensity, higher = more binding, comparable within an allelic series)"
same,binding signal,PROP1 [10],"6.63 upbm affinity estimate (log intensity, higher = more binding, comparable within an allelic series)"
same,binding signal,NKX3-2 [5],"10.6 upbm affinity estimate (log intensity, higher = more binding, comparable within an allelic series)"
same,binding signal,NKX2-5 [6],"8.91 upbm affinity estimate (log intensity, higher = more binding, comparable within an allelic series)"
same,binding signal,NKX3-2 [7],"10.6 upbm affinity estimate (log intensity, higher = more binding, comparable within an allelic series)"
ACACTTAG,binding signal,NKX2-5 [1],"12.6 upbm affinity estimate (log intensity, higher = more binding, comparable within an allelic series)"
same,binding signal,NKX2-6 [2],"11.7 upbm affinity estimate (log intensity, higher = more binding, comparable within an allelic series)"
same,binding signal,NKX2-6 [3],"13.5 upbm affinity estimate (log intensity, higher = more binding, comparable within an allelic series)"
same,binding signal,NKX2-6 [4],"11 upbm affinity estimate (log intensity, higher = more binding, comparable within an allelic series)"
same,binding signal,NKX3-2 [5],"12.8 upbm affinity estimate (log intensity, higher = more binding, comparable within an allelic series)"
same,binding signal,NKX2-5 [6],"12.5 upbm affinity estimate (log intensity, higher = more binding, comparable within an allelic series)"
same,binding signal,NKX3-2 [7],"12.8 upbm affinity estimate (log intensity, higher = more binding, comparable within an allelic series)"
CTAAGTAC,binding signal,NKX2-5 [1],"12.3 upbm affinity estimate (log intensity, higher = more binding, comparable within an allelic series)"
same,binding signal,NKX2-6 [2],"11.7 upbm affinity estimate (log intensity, higher = more binding, comparable within an allelic series)"
same,binding signal,NKX2-6 [3],"13.4 upbm affinity estimate (log intensity, higher = more binding, comparable within an allelic series)"
same,binding signal,NKX2-6 [4],"10.5 upbm affinity estimate (log intensity, higher = more binding, comparable within an allelic series)"
same,binding signal,NKX3-2 [5],"12.5 upbm affinity estimate (log intensity, higher = more binding, comparable within an allelic series)"
same,binding signal,NKX2-5 [6],"12.2 upbm affinity estimate (log intensity, higher = more binding, comparable within an allelic series)"
same,binding signal,NKX3-2 [7],"12.6 upbm affinity estimate (log intensity, higher = more binding, comparable within an allelic series)"
CGGTGGAG,binding signal,NKX2-5 [1],"8.95 upbm affinity estimate (log intensity, higher = more binding, comparable within an allelic series)"
same,binding signal,HOXD13 [11],"9.59 upbm affinity estimate (log intensity, higher = more binding, comparable within an allelic series)"
same,binding signal,PITX2,"8.06 upbm affinity estimate (log intensity, higher = more binding, comparable within an allelic series)"
same,binding signal,HOXD13 [12],"9.6 upbm affinity estimate (log intensity, higher = more binding, comparable within an allelic series)"
same,binding signal,HOXD13 [13],"9.64 upbm affinity estimate (log intensity, higher = more binding, comparable within an allelic series)"
same,binding signal,NKX2-5 [6],"9.08 upbm affinity estimate (log intensity, higher = more binding, comparable within an allelic series)"
CAGCGTCC,binding signal,NKX2-5 [1],"8.7 upbm affinity estimate (log intensity, higher = more binding, comparable within an allelic series)"
same,binding signal,NKX2-6 [2],"9.46 upbm affinity estimate (log intensity, higher = more binding, comparable within an allelic series)"
same,binding signal,NKX2-5 [6],"8.65 upbm affinity estimate (log intensity, higher = more binding, comparable within an allelic series)"
AAGTGGGT,binding signal,NKX2-5 [1],"12.4 upbm affinity estimate (log intensity, higher = more binding, comparable within an allelic series)"
same,binding signal,NKX2-6 [2],"11.6 upbm affinity estimate (log intensity, higher = more binding, comparable within an allelic series)"
same,binding signal,NKX2-6 [3],"13.5 upbm affinity estimate (log intensity, higher = more binding, comparable within an allelic series)"
same,binding signal,NKX2-6 [4],"10.5 upbm affinity estimate (log intensity, higher = more binding, comparable within an allelic series)"
same,binding signal,NKX3-2 [5],"12.7 upbm affinity estimate (log intensity, higher = more binding, comparable within an allelic series)"
same,binding signal,NKX2-5 [6],"12.3 upbm affinity estimate (log intensity, higher = more binding, comparable within an allelic series)"
same,binding signal,NKX3-2 [7],"12.8 upbm affinity estimate (log intensity, higher = more binding, comparable within an allelic series)"
CCAGCAGC,binding signal,NKX2-5 [1],"8.8 upbm affinity estimate (log intensity, higher = more binding, comparable within an allelic series)"
same,binding signal,NKX2-6 [3],"9.28 upbm affinity estimate (log intensity, higher = more binding, comparable within an allelic series)"
same,binding signal,NKX2-6 [4],"9.29 upbm affinity estimate (log intensity, higher = more binding, comparable within an allelic series)"
same,binding signal,NKX2-5 [6],"8.73 upbm affinity estimate (log intensity, higher = more binding, comparable within an allelic series)"
AGCACTTG,binding signal,NKX2-5 [1],"12.4 upbm affinity estimate (log intensity, higher = more binding, comparable within an allelic series)"
same,binding signal,NKX2-6 [2],"11.6 upbm affinity estimate (log intensity, higher = more binding, comparable within an allelic series)"
same,binding signal,NKX2-4,"13 upbm affinity estimate (log intensity, higher = more binding, comparable within an allelic series)"
same,binding signal,NKX2-6 [4],"10.6 upbm affinity estimate (log intensity, higher = more binding, comparable within an allelic series)"
same,binding signal,NKX2-5 [6],"12.3 upbm affinity estimate (log intensity, higher = more binding, comparable within an allelic series)"
CGTTCCGC,binding signal,NKX2-5 [1],"8.99 upbm affinity estimate (log intensity, higher = more binding, comparable within an allelic series)"
same,binding signal,NKX2-6 [3],"9.44 upbm affinity estimate (log intensity, higher = more binding, comparable within an allelic series)"
same,binding signal,NKX2-6 [4],"9.27 upbm affinity estimate (log intensity, higher = more binding, comparable within an allelic series)"
same,binding signal,NKX2-5 [6],"8.75 upbm affinity estimate (log intensity, higher = more binding, comparable within an allelic series)"
ACTAAGTG,binding signal,NKX2-5 [1],"12.3 upbm affinity estimate (log intensity, higher = more binding, comparable within an allelic series)"
same,binding signal,NKX2-6 [2],"11.6 upbm affinity estimate (log intensity, higher = more binding, comparable within an allelic series)"
same,binding signal,NKX2-6 [3],"13.3 upbm affinity estimate (log intensity, higher = more binding, comparable within an allelic series)"
same,binding signal,NKX2-6 [4],"10.6 upbm affinity estimate (log intensity, higher = more binding, comparable within an allelic series)"
same,binding signal,NKX3-2 [5],"12.9 upbm affinity estimate (log intensity, higher = more binding, comparable within an allelic series)"
same,binding signal,NKX2-5 [6],"12.3 upbm affinity estimate (log intensity, higher = more binding, comparable within an allelic series)"
same,binding signal,NKX3-2 [7],"12.9 upbm affinity estimate (log intensity, higher = more binding, comparable within an allelic series)"
CACTTGTA,binding signal,NKX2-5 [1],"12.5 upbm affinity estimate (log intensity, higher = more binding, comparable within an allelic series)"
same,binding signal,NKX2-6 [2],"11.6 upbm affinity estimate (log intensity, higher = more binding, comparable within an allelic series)"
same,binding signal,NKX2-6 [3],"13.4 upbm affinity estimate (log intensity, higher = more binding, comparable within an allelic series)"
same,binding signal,NKX2-4,"12.9 upbm affinity estimate (log intensity, higher = more binding, comparable within an allelic series)"
same,binding signal,NKX2-6 [4],"10.7 upbm affinity estimate (log intensity, higher = more binding, comparable within an allelic series)"
same,binding signal,NKX2-5 [6],"12.3 upbm affinity estimate (log intensity, higher = more binding, comparable within an allelic series)"
AGCCCAGG,binding signal,NKX2-5 [1],"8.68 upbm affinity estimate (log intensity, higher = more binding, comparable within an allelic series)"
same,binding signal,MSX2 [14],"9.6 upbm affinity estimate (log intensity, higher = more binding, comparable within an allelic series)"
same,binding signal,MSX2 [15],"9.67 upbm affinity estimate (log intensity, higher = more binding, comparable within an allelic series)"
same,binding signal,MSX2 [16],"9.66 upbm affinity estimate (log intensity, higher = more binding, comparable within an allelic series)"
same,binding signal,NKX3-2 [5],"10.1 upbm affinity estimate (log intensity, higher = more binding, comparable within an allelic series)"
same,binding signal,NKX2-5 [6],"8.63 upbm affinity estimate (log intensity, higher = more binding, comparable within an allelic series)"
same,binding signal,NKX3-2 [7],"10.1 upbm affinity estimate (log intensity, higher = more binding, comparable within an allelic series)"
